From PubChem BioAssay AID1117361 (Southern Research Institute, 2015) come the findings set out here.

Screen size: about 3,600 compounds; about 900 (25%) were called active. No rule for the calls is given here. The list is a sample of the results. Results with a measured potency or affinity are listed apart.

The assay has as its target Protein Tat (Human immunodeficiency virus type 1 group M subtype B (isolate HXB2)) (UniProt P04608). The experiment in a line: inhibitors of Tat binding to TAR RNA, dose response, counter-screen for Vif-APOBEC3G degradation inhibitor project, biochemical, fluorescence polarization, FAM-labeled TAR RNA (AID 1117361). The note with it: outcome: dose series up to 100 µM unless noted; series mostly up to 100 µM. (In general: Counterscreens check selectivity or assay interference.)
On to `Cc1noc(C)c1C(=O)N1CCc2ccccc2C1`, for which the molecule was called inactive.
In the case of `CCn1c(C(=O)N2CCc3ccccc3C2)cc2sccc21` it was “inactive”; in that of `CCC(C)(C)C1CCc2c(sc(NC(=O)c3ccoc3C)c2C(N)=O)C1` (centres undefined), “inactive”; in that of `COc1cc(NC(=O)c2nnn(Cc3ccc(SC)cc3)c2N)cc(OC)c1`, “inactive”.
In the case of `Cc1ccc(SCC(=O)c2sc(-c3ccccc3)nc2C)cc1` it was “inactive [at 50 µM]”; in that of `COC(=O)c1ccc(Cl)c(NC(=O)CN(c2ccc3c(c2)OCO3)S(C)(=O)=O)c1`, “inactive”; in that of `CS(=O)(=O)N(CC(=O)Nc1ccc2c(c1)OCO2)Cc1ccccc1`, “inactive”.
With `O=C(NCc1ccc(F)cc1)c1c(O)c2cccc3c2n(c1=O)CCC3` the entry was “inactive”; with `Cc1ccc(C(=O)Nc2nc3ccccc3n2CCN2CCCC2)cc1`, “inactive”; with `CCN1C(=O)c2c(C)nc3ccccc3c2C1=O`, “inactive”.
Turning to `COCCCN1C(=O)N(c2ccc(F)cc2)C(=O)C1CC(=O)Nc1ccc(OC)cc1` (centres undefined), the result was inactive.
In the case of `O=C(NNC(=O)c1ccccc1O)c1ccc(-c2ccc([N+](=O)[O-])cc2)o1` it was “inactive”; in that of `NC(=S)N/N=C/c1ccc(-c2cccc([N+](=O)[O-])c2)o1`, “inactive”; in that of `Cc1cc(C)c([N+](=O)[O-])cc1-c1ccc(/C=N/NC(=O)c2nonc2N)o1`, “inactive”.
In the case of `N=C(c1cccc([N+](=O)[O-])c1)N1CCCCCC1` it was “inactive”.
In the case of `Cc1ccc(C(=O)OCc2cn3ccccc3n2)cc1` it was “inactive”.
On to `COc1cccc(NC(=O)N2CCN(c3nnnn3-c3ccccc3)CC2)c1`, for which the molecule was called inactive.
Consider `Cc1ccc(-n2nc(C)c3c(C)c(CCC(=O)O)c(C)nc32)cc1`, for which the result was inactive.
In the case of `Cc1cc(=O)nc2c3ccccc3n(C(C)C(=O)NCCC(C)C)n12` (centres undefined) it was “inactive”.
In the case of `O=C(COc1ccc(S(=O)(=O)N2CCCC2)cc1)NCCC1=CCCCC1` it was “inactive”.
Consider `CCN(CC)CCCNC(=O)c1cn(CCOC)c(=O)c2c1c1ccccc1n2C`, for which the outcome was inactive.
In the case of `Cc1cc(C)cc(-n2nnc(C(=O)NCc3ccco3)c2N)c1` it was “inactive”; in that of `COc1ccc(-n2nc(C(=O)NCc3ccco3)c3ccccc3c2=O)cc1`, “inactive”.
With `CC1(C)CC2(CC(c3ccccc3F)c3ccc(O)c(O)c3O2)NC(=S)N1` (centres undefined) the entry was “inactive”; with `CCc1ccc2c(CN3CCC(C(=O)OC)CC3)cc(=O)oc2c1`, “inactive”.
In the case of `C=C(Cl)COc1ccc2c(CCC)cc(=O)oc2c1` it was “inactive”; in that of `CCN1CCN(Cc2cc(=O)oc3ccc(C)cc23)CC1`, “inactive”.
For `CCc1cc2c(CN3CCN(CC)CC3)cc(=O)oc2cc1O`, the molecule was classed as inactive.
With `COc1ccc(S(=O)(=O)N2CCOC2CNC(=O)C(=O)NCc2ccccn2)cc1` (centres undefined) the entry was “inactive”; with `CC(C)C(C(=O)OCC(=O)c1ccc2c(c1)NC(=O)CO2)N1C(=O)c2ccccc2C1=O` (centres undefined), “inactive”.
In the case of `COCCNC(C)C(=O)C12CC3CC(CC(C3)C1)C2` (centres undefined) it was “inactive”.
In the case of `Oc1ccc(/C=N/N2CCCCC2)c(O)c1O` it was “inactive”; in that of `O=C(c1cc2ccccc2o1)N1CC=C(c2ccccc2)CC1`, “inactive”.
`O=C(CCC(=O)NNc1nc2ccccc2c2nc(-c3ccccc3)nn12)NCCCN1CCOCC1`: the call was inactive.
Turning to `Cc1ccc2nsnc2c1S(=O)(=O)N(CCO)Cc1cc2cc3c(cc2[nH]c1=O)OCCO3`, the result was inactive.
With `CCn1c(SCC(=O)NCC(=O)Nc2ccc(F)cc2)nnc1-c1ccncc1` the entry was “inactive”; with `CCn1c(=O)cc(SCC(=O)NCc2ccc(C)o2)c2ccccc21`, “inactive”.
In the case of `Cc1cccc(OCc2nc3ccccc3c(=O)n2N)c1` it was “inactive”.
In the case of `CC(=O)c1ccc(NC(=O)C(C)OC(=O)C(C)Oc2cccc(C)c2)cc1` (centres undefined) it was “inactive”.
Turning to `Cc1ccc([N+](=O)[O-])cc1NC(=O)CCSc1ccc(Cl)cc1`, the call was inactive.
In the case of `CCCn1nc(C(=O)Nc2cc(C(=O)OC)ccc2C)c2ccccc2c1=O` it was “inactive”; in that of `CCCCN1C2=C(C(=O)CC(C)(C)C2)C(c2ccccc2)C2=C1c1ccccc1C2=O` (centres undefined), “inactive”; in that of `Cc1cc(C)cc(N(C(C)C(=O)Nc2c(C)n(C)n(-c3ccccc3)c2=O)S(C)(=O)=O)c1` (centres undefined), “inactive”.
In the case of `CC1=C/C(=N\OS(=O)(=O)c2ccccc2)C=CC1=O` it was “inactive”.
In the case of `COC(=O)Cc1csc(Nc2c(C)n(C)n(-c3ccccc3)c2=O)n1` it was “inactive”; in that of `Cc1c(NC(=O)c2cc(-c3cccs3)on2)c(=O)n(-c2ccccc2)n1C`, “inactive”.
Regarding `Cc1cc(C(=O)Nc2ccc(S(=O)(=O)Nc3onc(C)c3C)cc2)cs1`, the outcome was inactive.
With `CCOc1ccc2nc(SCc3ccc(C(=O)OC)o3)[nH]c2c1` the entry was “inactive”; with `COC(=O)c1ccc(Cn2c(C)cc(C)[n+]2C)o1`, “inactive”.
In the case of `COc1ccccc1N1CCN(C(=O)c2ccoc2C)CC1` it was “inactive”; in that of `COc1ccc(S(=O)(=O)N2CCN(C(=O)c3cc4c(s3)CCC4)CC2)cc1`, “inactive”; in that of `O=C(c1ccco1)N(CCC(c1ccccc1)c1ccco1)Cc1ccc(F)cc1` (centres undefined), “inactive”.
With `Cc1cccc(OCCC(=O)Nc2c(C)n(C)n(-c3ccccc3)c2=O)c1` the entry was “inactive”; with `Cc1c(NC(=O)COC(=O)c2ccccc2Cl)c(=O)n(-c2ccccc2)n1C`, “inactive”.
`CCOC(=O)Nc1cc(C)c(Cl)cc1OC`: the molecule was classed as inactive.
In the case of `CC(C)(C)NC(=O)c1cc([N+](=O)[O-])ccc1N1CCCCC1`, the molecule was classed as inactive.
As to `Nc1cc(C(=O)O)ccc1N1CCCCC1`, the molecule was classed as inactive.
With `Cc1ccc(Cn2c(SCC(C)C)nc3c2c(=O)n(C)c(=O)n3C)cc1` the entry was “inactive”; with `CCn1c(C)cc(=S)c2ccccc21`, “inactive”.
With `CCN(CC(=O)Nc1ccc(NC(C)=O)cc1)C(=O)C1CCCC1` the entry was “inactive”.
With `O=C(Cn1c2[n+](c3ccc(C(F)(F)F)cc31)CCCCC2)Nc1c(F)cccc1F`, the result was inactive.
For `Cc1ccc(C(=O)Nc2nc(=O)n(C(=O)c3ccccc3C)s2)cc1`, the result was inactive.
In the case of `CCS(=O)(=O)c1ccc2oc(Nc3cccc(OC)c3)nc2c1` it was “inactive”.
In the case of `Cc1nn(Cc2ccccc2)c(C)c1NC(=O)Cn1nc([N+](=O)[O-])c(Cl)c1C` it was “inactive”; in that of `O=c1[nH]nc(Cc2ncc(C(F)(F)F)cc2Cl)c2ccccc12`, “inactive”.
Regarding `N#Cc1nc(COc2ccc(Cl)cc2Cl)oc1N1CCOCC1`, the molecule was called inactive.
As to `COc1ccc(N2CCN(c3oc(COc4ccc(Cl)cc4Cl)nc3C#N)CC2)cc1`, the result was inactive.
For `O=C1CN(C(=O)CSc2nnc(C3CC3)n2-c2ccccc2)c2ccccc2N1`, the result was inactive.
Turning to `Cc1nc(Nc2ccc(S(N)(=O)=O)cc2)sc1C(=O)Nc1ccccc1`, the result was inactive.
